Test results reported in PubChem BioAssay AID1159580 (chemical genetic matrix, 2015).
In all, about 5,500 compounds went through this assay and about 2,000 (36%) were called active. Another 18% or so got no clear call; they are omitted. Cut-off read from the data, not from the text of the source: active = normalized growth mostly below about 0.91 (no sharp cut-off); inconclusive = no clear call, values can overlap the other calls; inactive = mostly above about 0.92. Some of the results follow.

Test: chemical genetic growth profiling, strain panel (AID 1159580);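 note: tested at 20 µM; growth read once vehicle control cultures reached saturation at 30 °C; 1 = growth at the plate median or of vehicle wells; lower values mean less growth of the strain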
Settings: S. cerevisiae deletion strains, growth OD

Measured: normalized growth

CC(C)(Oc1ccc(Cl)cc1)C(=O)O
inactive: locus YAL013W, strain DEP1, stronger effect = lower value 1 | locus YAL021C, strain ccr4, stronger effect = lower value 1.02 | locus YAL026C, strain drs2, stronger effect = lower value 1.03 | locus YAL030W, strain snc1, stronger effect = lower value 0.996 | locus YBL061C, strain skt5, stronger effect = lower value 1.04 | locus YBR009C, strain hhf1, stronger effect = lower value 0.988 | locus YBR021W, strain FUR4, stronger effect = lower value 1.12 | locus YBR023C, strain chs3, stronger effect = lower value 1.03 | locus YBR171W, strain sec66, stronger effect = lower value 1.02 | locus YBR229C, strain ROT2, stronger effect = lower value 0.998 | locus YBR231C, strain swc5, stronger effect = lower value 0.997 | locus YBR279W, strain paf1, stronger effect = lower value 1.02 | locus YCL011C, strain gbp2, stronger effect = lower value 1 | locus YCL016C, strain dcc1, stronger effect = lower value 1.03 | locus YCL029C, strain bik1, stronger effect = lower value 0.956 | locus YCL069W, strain vba3, stronger effect = lower value 1.01 | locus YCR088W, strain abp1, stronger effect = lower value 1.01 | locus YDL005C, strain med2, stronger effect = lower value 1.02 | locus YDL035C, strain GPR1, stronger effect = lower value 0.997 | locus YDL040C, strain nat1, stronger effect = lower value 0.996 | locus YDL074C, strain BRE1, stronger effect = lower value 0.949 | locus YDL101C, strain DUN1, stronger effect = lower value 0.986 | locus YDL134C, strain PPH21, stronger effect = lower value 1 | locus YDL185W, strain tfp1, stronger effect = lower value 0.938 | locus YDL192W, strain arf1, stronger effect = lower value 0.981 | locus YDR001C, strain nth1, stronger effect = lower value 1 | locus YDR069C, strain doa4, stronger effect = lower value 1.01 | locus YDR101C, strain arx1, stronger effect = lower value 0.979 | locus YDR137W, strain rgp1, stronger effect = lower value 1.01 | locus YDR150W, strain NUM1, stronger effect = lower value 0.995 | locus YDR159W, strain sac3, stronger effect = lower value 0.949 | locus YDR162C, strain NBP2, stronger effect = lower value 0.987 | locus YDR195W, strain ref2 0.979 | locus YDR297W, strain sur2, stronger effect = lower value 0.99 | locus YDR318W, strain mcm21, stronger effect = lower value 0.98 | locus YDR334W, strain swr1, stronger effect = lower value 1 | locus YDR335W, strain msn5, stronger effect = lower value 1.01 | locus YDR388W, stronger effect = lower value 0.979 | locus YDR392W, strain spt3, stronger effect = lower value 0.974 | locus YDR502C, strain sam2, stronger effect = lower value 0.993 | locus YEL003W, strain gim4, stronger effect = lower value 0.984 | locus YEL037C, strain rad23, stronger effect = lower value 1.01 | locus YEL061C, strain CIN8 (second series), stronger effect = lower value 1 | locus YEL061C, strain CIN8, stronger effect = lower value 1 | locus YER015W, strain faa2, stronger effect = lower value 1.01 | locus YER016W, strain bim1, stronger effect = lower value 1.03 | locus YER110C, stronger effect = lower value 0.983 | locus YER111C, strain swi4, stronger effect = lower value 1.01 | locus YER155C, strain BEM2 (second series), stronger effect = lower value 1.01 | locus YER155C, strain BEM2, stronger effect = lower value 0.983 | locus YER167W, strain BCK2, stronger effect = lower value 0.999 | locus YFR010W, strain ubp6, stronger effect = lower value 0.976 | locus YGL078C, strain dbp3, stronger effect = lower value 0.998 | locus YGL086W, strain mad1, stronger effect = lower value 0.997 | locus YGL167C, strain pmr1, stronger effect = lower value 1.01 | locus YGL173C, strain kem1, stronger effect = lower value 0.982 | locus YGL227W, strain vid30, stronger effect = lower value 0.993 | locus YGL240W, strain doc1, stronger effect = lower value 1 | locus YGL248W, strain PDE1, stronger effect = lower value 1 | locus YGL253W, strain hxk2, stronger effect = lower value 1.01 | locus YGR078C, strain PAC10, stronger effect = lower value 0.954 | locus YGR135W, strain pre9, stronger effect = lower value 1.01 | locus YGR229C, strain SMI1, stronger effect = lower value 1 | locus YGR252W, strain gcn5, stronger effect = lower value 1.23 | locus YHR013C, strain ard1, stronger effect = lower value 1.02 | locus YHR027C, strain rpn1, stronger effect = lower value 1 | locus YHR030C, strain SLT2, stronger effect = lower value 1 | locus YHR079C, strain IRE1 (second series), stronger effect = lower value 0.964 | locus YHR094C, strain hxt1, stronger effect = lower value 0.963 | locus YHR129C, strain ARP1, stronger effect = lower value 0.988 | locus YHR142W, strain chs7, stronger effect = lower value 1.04 | locus YHR200W, strain rpn10, stronger effect = lower value 0.977 | locus YIL066C, strain RNR3, stronger effect = lower value 0.99 | locus YIL073C, strain SPO22, stronger effect = lower value 0.948 | locus YIL125W, strain kgd1, stronger effect = lower value 0.98 | locus YIR030C, strain dcg1, stronger effect = lower value 0.988 | locus YJL092W, strain hpr5, stronger effect = lower value 1.02 | locus YJL095W, strain BCK1 (second series), stronger effect = lower value 1.02 | locus YJL095W, strain BCK1, stronger effect = lower value 0.976 | locus YJL115W, strain asf1, stronger effect = lower value 1.01 | locus YJL129C, strain trk1, stronger effect = lower value 1.03 | locus YJL134W, strain LCB3, stronger effect = lower value 0.999 | locus YJL154C, strain vps35, stronger effect = lower value 1.01 | locus YJL164C, strain tpk1, stronger effect = lower value 0.993 | locus YJL166W, strain qcr8, stronger effect = lower value 0.997 | locus YJL168C, strain set2, stronger effect = lower value 0.976 | locus YJL187C, strain SWE1 (second series), stronger effect = lower value 0.973 | locus YJR043C, strain POL32, stronger effect = lower value 0.985
